# In all, about 360,000 compounds went through this assay and about 1,100 (0.31%) were called active. This excerpt belongs to a sample that is enriched for actives. Values without a mark were called inactive. Cut-off read from the data, not from the text of the source: active = activity change below about -80%; inconclusive = mostly about -51% to -80%; inactive = weaker than that.
# Molecular target: RAC-alpha serine/threonine-protein kinase (Homo sapiens) (UniProt P31749)
# Test: HTS Assay for Inhibitors of Akt Phophorylation: Primary Screen
# Details: Neuro2A IGF-stimulated pAkt S473 HTRF, 20 min; at 50 µM, stronger effect = lower value
# Excerpt: The serine/threonine protein kinase Akt (protein kinase B) regulates various cellular processes, including cell survival, growth, proliferation, migration and differentiation. It has been well established that Akt is activated through two essential steps involving membrane translocation and phosphorylation. Cytosolic Akt is recruited to the plasma membrane via the interaction between the PH domain and membrane PIP3 produced by phosphoinositide-3 kinase (PI3K) upon growth factor receptor stimulation. The membrane-Akt interaction results in conformational changes of Akt, enabling its activation through phosphorylation at T308 in the kinase domain and at S473 in the C-terminal hydrophobic motif by PDK1 and mTOR-rictor complex (mTORC2), respectively. […] These findings indicate that S473 phosphorylation, as an important modulator of Akt activation, may be a valuable drug target for cell growth, survival, proliferation and differentiation. These inhibitors also may have significant therapeutic potential with fewer side effects, especially for the conditions involving hyperactive Akt signaling, such as cancer and Alzheimer's disease.
# To this end, a miniaturized assay was developed to be screened against the Molecular Libraries Small Molecule Repository (MLSMR).
# NIH Chemical Genomics Center [NCGC]
# NIH Molecular Libraries Probe Centers Network [MLPCN]
# Assay Submitter (PI): Hee-Yong Kim, National Institute on Alcohol Abuse and Alcoholism
# 3 uL of Neuro2A cell suspension in DMEM containing 0.5% FBS and […] antibiotics mix was plated in a white solid bottom tissue culture-treated 1536-well plate (Greiner Bio-One, Monroe, NC) at 4,500 cells per well and incubated overnight at 37 deg C. 23 nL/well of compound solutions in DMSO was added with Pintool transfer (Kalypsis, San Diego, CA) at single […] final concentration. Then, the cells were stimulated with 1.5 uL of IGF (6 nM final concentration) and incubated at 37 deg C for 20 min. The reaction was terminated by the addition of 1.5 uL blocking reagent mixed with lysis buffer (1:25 correspondingly) provided with HTRF(R) Phospho Akt (Ser473) kit (Cisbio US, Bedford, MA), with following incubation for 50 min at ambient temperature. The detection HTRF conjugates from the kit were prepared according to the protocol, pre-mixed 1:1 prior to dispensing, and 2 uL/well was added with BioRAPTR FRD dispenser (Beckman Coulter). The assay plates were incubated for 24 hours at ambient temperature, and the HTRF fluorescence was measured using Envision plate reader (PerkinElmer) with excitation at 330nm, emission at 615nm (Eu(3)-Cryptate donor signal) and 665nm (d2 acceptor signal). The ratio of […] was calculated for each well.
# % is set by controls: 0 for no effect and ±100 for the full control effect.
row,SMILES,activity change
1,COc1ccc(-c2cc3c(c4c2ccn4C)C2CCC3C2)cn1 (stereo not given),inactive
2,Nc1nnc(SCn2nnc3ccccc3c2=O)s1,inactive
3,C=Cc1ccc(C(=O)N2CCCC(CCC(=O)N3CCN(c4ccccn4)CC3)C2)cc1 (stereo not given),inactive
4,CC1(C(=O)NS(=O)(=O)c2cccc(F)c2)CCN1C(=O)Cc1cc(F)ccc1F (stereo not given),inactive
5,N#Cc1nc(COc2ccc(Cl)cc2)oc1N1CCCC1,inactive
6,Cc1ccc(S(=O)(=O)N2[C@@H](Cc3ccccc3)CO[C@H]2CC(=O)OCc2ccccc2)cc1,inactive
7,NC(=NC(=O)c1ccccc1)C1=C(O)CCC1=O,-110% (active)
8,Cc1cc(F)ccc1NC(=O)C(C)n1c2ccccc2c2nc(=O)cc(C)n21 (stereo not given),inactive
9,Cc1ccc(Cc2nnc(SCC(=O)Nc3ccc(C)cc3C)[nH]c2=O)cc1,inactive
10,O=C(c1c(F)cccc1Cl)N1CCN(c2ccccn2)CC1,inactive
11,Cc1ccc(S(=O)(=O)N(CC(=O)N2CCc3ccccc3C2)c2cccc(Cl)c2)cc1,inactive
12,CN(c1cccc(NC(=O)c2ccc(CN3CCc4ccccc4C3)cc2)c1)S(C)(=O)=O,inactive
13,COCCNC(=O)Cn1cc(C(=O)c2cccs2)c2ccccc21,-3.12%
14,CCOC(=O)NN1C(=O)c2ccccc2NC1c1ccccc1O (stereo not given),inactive
15,CC(C)(C)NC(=O)C(c1ccncc1)N(C(=O)CNC(=O)c1ccco1)c1ccc2c(c1)OCO2 (stereo not given),-97.2% (active)
16,CCCCCNC(=O)C1C(=O)Nc2ccccc2C(=O)N1C(C)(C)C (stereo not given),inactive
17,COc1ccc(C(O)C(O)(C(=O)OC(C)C)c2ccc(C)cc2)cc1 (stereo not given),inactive
18,Cc1c(Br)c([N+](=O)[O-])nn1C(C)C(=O)Nc1nccs1 (stereo not given),-109% (active)
19,CCOC(=O)[C@]12CCCC=C1N(CCC1=CCCCC1)C(=O)[C@H](CC(=O)N1CCCCC1)C2,inactive
20,Cn1cccc1C(=O)N1CCc2ccccc2C1,inactive
21,CC(=O)C[C@@H]1OC[C@H](C)N1S(=O)(=O)c1ccc(C)cc1,inactive
22,COc1ccc2ccccc2c1CNCc1ccccn1,inactive
23,Cc1ccc(Cl)c(OCC(=O)N2CCc3ccccc3C2)c1,inactive
24,CC(C)(C)NC(=O)C(CCc1ccccc1)n1c(=O)c(-c2ccccc2)nc2ccccc21 (stereo not given),inactive
25,COC(=O)[C@@]12C[C@@H](CC(=O)NCCCCc3ccccc3)C(=O)N(CCc3ccc(OC)c(OC)c3)C1=CCC(C)(C)C2,inactive

row,SMILES,activity change
1,O=C(COC(=O)c1cc([N+](=O)[O-])ccc1NCc1ccccc1)NC1CCCCC1,inactive
2,Cc1cccc(NC(=O)CSc2nc3c(c(=O)[nH]2)CCCC3)c1C,inactive
3,Cc1ccc(N(C(=O)CNC(=O)c2ccco2)C(C(=O)NC2CCCC2)c2ccncc2)cc1 (stereo not given),inactive
4,O=C(NCc1ccccc1)C(c1ccc(F)cc1)N1CCN(C(=O)C2CCCO2)CC1 (stereo not given),inactive
5,Cc1cccc(NC(=O)CSC(N)=O)c1C,-113% (active)
6,COc1ccc(S(=O)(=O)N[C@@H]2C=C[C@@H](CC(=O)N3CCc4ccccc4C3)O[C@@H]2CO)cc1,inactive
7,COc1ccc(C2CC(=O)Nc3sc(=N)c4c(N)c(C#N)c(N)nc4c32)cc1OC (stereo not given),inactive
8,CC1CCCCC1NC(=O)CCS(=O)(=O)c1cccc2nonc12 (stereo not given),-123% (active)
9,CCCCCc1c(-c2ccc(OC)c(OC)c2)ncn1CCc1ccccc1OC,inactive
10,CC(=O)Cc1nsc(NC(=O)c2ccc(Cl)cc2Cl)n1,inactive
11,Nc1nc(C23CC4CC(CC(C4)C2)C3)cs1,inactive
12,O=C(NCc1ccccc1Cl)c1csc2c1CCCCC2,-106% (active)
13,CCN(C(=O)COC(=O)c1cc(NS(=O)(=O)c2ccc(Cl)c([N+](=O)[O-])c2)ccc1O)C1CCCCC1,inactive
14,CCc1cccc(NC(=S)N(CCN(C)C)C2CCN(C(C)C)CC2)c1,inactive
15,Cc1cc(OCCOc2cccc3cccnc23)c(C)cc1Cl,inactive
16,COC(=O)[C@@]12C[C@@H](CC(=O)N3CCCCC3)C(=O)N(Cc3ccc4c(c3)OCO4)C1=CCC(C)(C)C2,inactive
17,C=CCNC(=O)CCCOc1cccc(C)c1,3.56%
18,O=C(Nc1ncc2c(n1)-c1ccccc1OC2)c1ccc(Cl)cc1,-120% (active)
19,COc1ccc(CCNC(=O)COc2ccc3c(c2)OCO3)cc1,inactive
20,COC(=O)c1nc(NC(=O)c2ccc(Cl)cc2)n[nH]1,inactive
21,Cc1cccc(NC(=O)Cn2cc(C(=O)c3ccco3)c3ccccc32)c1,11.5%
22,CSc1ccc(-c2c(C#N)c(N)nc3c2c(C)nn3-c2ccccc2)cc1,-83.6% (active)
23,O=C(c1ccc2c(c1)N(Cc1ccc(F)cc1)C(=O)c1ccccc1S2(=O)=O)N1CCN(c2ccccn2)CC1,inactive
24,O=C(C(=O)N1CCC(c2ccccc2)CC1)c1ccccc1,inactive
25,O=C(CCS(=O)(=O)c1cccc2nonc12)NCCc1ccccc1Cl,2.49%

row,SMILES,activity change
1,C=CCNc1nnc(SCC(=O)N2CCCCC2)c2ccccc12,4.07%
2,Cc1cc(Cl)ccc1OCc1nc(-c2ccncc2)no1,inactive
3,COc1ccc(C(C(=O)Nc2c(C)cccc2C)N2CCN(c3ccc(C)cc3)CC2)cc1 (stereo not given),inactive
4,CCOc1ccc(N(CC(=O)OC)S(=O)(=O)c2c(C)noc2C)cc1,inactive
5,COC(=O)[C@@]12C[C@@H](CC(=O)NCCCCc3ccccc3)C(=O)N(Cc3ccccc3)C1=CCC(C)(C)C2,inactive
6,CC(=O)C[C@@H]1OC[C@H](CO)N1S(=O)(=O)c1ccc(C)cc1,inactive
7,COCCN1C(=O)c2oc3c(C)cc(C)cc3c(=O)c2C1c1cccc(O)c1 (stereo not given),-117% (active)
8,Cc1cc(C)cc(NC(=O)N2CCC(NC(=O)c3ccc(F)cc3)CC2)c1,-96.8% (active)
9,CC1CCN(c2oc(-c3ccccc3F)nc2C#N)CC1,inactive
10,COc1ccc(-n2ncc3c(SCC(=O)NNC(C)=O)ncnc32)cc1,inactive
11,CCOC(=O)c1cc2cc(C)ccc2[nH]1,inactive
12,CC(=O)c1c(C)[nH]c(C(=O)N2CCN(S(=O)(=O)c3ccc(F)c(F)c3)CC2)c1C,inactive
13,COc1ccc(C(=O)C(OP(=O)(OC)OC)c2ccccc2OC)cc1 (stereo not given),inactive
14,O=C(Cn1cc(C(=O)c2cccs2)c2ccccc21)NCc1cccs1,-110% (active)
15,Cn1c(=O)c2c(-c3cccc(Br)c3)c(C#N)c(N)nc2n(C)c1=O,inactive
16,CSc1ccccc1-c1nnc(-c2ccc(Cl)cc2)o1,-0.409%
17,Cc1ccc2c(c1)N(C(=O)CCC(=O)N1CCc3ccccc3C1)CCO2,-105% (active)
18,CCOC(=O)[C@]12CCCC=C1N(CCC1=CCCCC1)C(=O)[C@H](CC(=O)N1CCN(C(=O)c3ccco3)CC1)C2,inactive
19,COCc1cc(C)nc(SCC(=O)Nc2cccc(C)c2)c1C#N,inactive
20,Nc1ccc(N=Nc2ccccc2Cl)c(N)n1,inactive
21,COc1cccc(-n2cc3c(c2-c2ccccc2)c(=O)n(C)c(=O)n3C)c1,-16.8%
22,O=C(CN1C(=O)NC2(CCCCCC2)C1=O)NC1CC1,inactive
23,Cc1ccc2[nH]c(=O)c(COC(=O)c3ccccn3)cc2c1,-7.82%
24,COc1ccccc1NC(=O)C1CCCN1S(=O)(=O)c1ccc(Cl)cc1 (stereo not given),inactive
25,Cc1ccccc1Nc1nnc(C)c(=O)[nH]1,-109% (active)

row,SMILES,activity change
1,CC(C)CN1C(=O)CN(S(C)(=O)=O)CC1(C)C(=O)NCc1ccccc1 (stereo not given),inactive
2,O=C(Cc1cccs1)Nc1ccc([N+](=O)[O-])cc1,inactive
3,CCn1cc(C(=O)NC2CCCCCC2)c(=O)c2cc(S(=O)(=O)N3CCCCC3)ccc21,inactive
4,Cc1onc(-c2ccccc2)c1C(=O)N=C(N)c1ccc(Cl)cc1,inactive
5,O=C(O)Cc1csc(-c2cccc(Oc3ccccc3)c2)n1,inactive
6,CCC(c1nnnn1C1CCCC1)N(Cc1cccs1)Cc1cc2cccc(C)c2[nH]c1=O (stereo not given),-108% (active)
7,CCn1cc(C(=O)NCC2CCCO2)c(=O)c2cc(S(=O)(=O)N3CCCCC3)ccc21 (stereo not given),-109% (active)
8,CCCc1cc(=O)[nH]c(SCC(=O)Nc2sc3c(c2C#N)CCCC3)n1,inactive
9,CC(C)c1nc(SCC(=O)Nc2cccc(C(=O)O)c2)c2c3c(sc2n1)CCCC3,inactive
10,CS(=O)(=O)N1CCN=C1SCc1ccc(F)cc1,inactive
11,CCC(C)N(C(=O)CSc1ncnc2c1cnn2-c1ccccc1)C1CCS(=O)(=O)C1 (stereo not given),inactive
12,CN(C(=O)C1CCN(c2ncnc3c2nc2n3CCCCC2)CC1)C1CCCCC1,inactive
13,O=C(COC(=O)CCC(=O)c1cccs1)NCc1ccco1,-115% (active)
14,Cc1cccc(NC(=O)C2CCCN(C(=O)Nc3ccc(F)cc3)C2)c1C (stereo not given),inactive
15,CCC(C(=O)NCc1ccccc1)n1c(Cc2cc(F)cc(F)c2)nc2ccccc21 (stereo not given),inactive
16,O=C(c1ccc2c(c1)C(=O)N(c1ccc(Cl)cc1)C2=O)N1CCN(c2ccccn2)CC1,-121% (active)
17,COc1c(Br)cc2c(C)c(C(=O)N3CCOCC3)oc2c1Br,-114% (active)
18,C=CCNc1nnc(C)c2ccccc12,-110% (active)
19,Brc1ccc(-c2csc(N/N=C/c3cccnc3)n2)cc1,inactive
20,O=C(COC(=O)c1ccccc1O)NCc1ccco1,inactive
21,CCOc1ccc(N(CC(=O)NCc2ccc(OC)cc2)S(=O)(=O)c2c(C)noc2C)cc1,-134% (active)
22,O=C(NCc1ccccc1)[C@H]1C[C@@H]1[C@H](NP(=O)(c1ccccc1)c1ccccc1)c1ccccc1,inactive
23,Cc1ccc2c(c1)N(C(=O)CCC(=O)NCc1cccnc1)CCO2,inactive
24,Cc1ccc(F)cc1NC(=O)CSCc1c(C)noc1C,inactive
25,COC(=O)C1=CN(c2c(C)cc(C)cc2C)C(N)=C(C#N)C1c1cccc(F)c1 (stereo not given),inactive
